Reference: PubChem BioAssay (NCI)
About 79,000 compounds went through this panel and 15% of them were active in at least one assay; those are over-represented in the sample as a whole. A number with no mark means an inactive call. Active and inactive are the calls of the source. Rule as the data show it: active = growth inhibition above about 70%; inactive = the rest.

Assay: NCI Yeast Anticancer Drug Screen. Data for the sgs1 mgt1 strain (AID 161);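 also: 0% = growth of cultures given vehicle only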
Conditions: S. cerevisiae sgs1 mgt1 strain, at 50.0 µM, stronger effect = higher value
Summary of the method: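 This yeast growth screen uses a strain with defined DNA-repair lesions; compound-treated growth is compared with vehicle-treated growth.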

SMILES | growth inhibition
COC(=O)Cc1onc(-c2ccccc2)c1[N+](=O)[O-] | -4.8%
CCOC(=O)c1ccc2c(c1)Cc1c-2cc(Br)c(N)c1Br | 45%
O=C(CCl)OCC(CCl)OC(=O)CCl (stereo not given) | 37.1%
Nc1nc(CCl)nc(N2CCOCC2)n1 | 7.7%
CC(C)(C)C(=O)CN | -9.55%
COc1ccc2c(=O)c(-c3ccc(OC)c(OC)c3)c(C)oc2c1 | 13.1%
COc1ccc(C(=O)OCc2ccccc2CN2CCCCC2)cc1 | 11.4%
BrCC(Br)c1ccc(C(Br)CBr)cc1 (stereo not given) | 25.1%
CC(=O)C(C)CCOC1(C)OCCC1C (stereo not given) | -13.1%
O=C(O)C1CCC(C(=O)O)CC1.[NH-]C1CCCCC1[NH-].[Pt+2] (stereo not given) | -1.15%
OCC#C[C@@H]1CC[C@H]1C#CCO | 6.3%
NC1=NS(=O)(=O)Nc2nc(-c3ccc(Cl)cc3)c(-c3ccc(Cl)cc3)nc21 | -25%
Clc1cc(Cl)nc(Cl)n1 | -4.95%
C[C@@]12CCC3C1C=C1C(=O)c4cc(O)ccc4C(=O)[C@]1(O2)[C@@]3(C)C=O | 78.8% (active)
COC(=O)/C(C#N)=C/c1cccnc1 | 6%
O=[N+]([O-])c1cc(Cl)ccc1Nc1ccccc1 | 57.1%
O=C1C2=C(OCCO2)C(=O)C2=C1OCO2 | 28%
c1ccc(CN(CCNc2ccccc2)c2ccccc2)cc1 | 46.2%
CCOC(=O)/C(=C\c1ccccc1)c1nc2ccccc2[nH]1 | -15.4%
NCCC(=O)OC1CCCc2c(O)c3c(c(O)c21)C(=O)c1ccccc1C3=O (stereo not given) | 99.4% (active)

SMILES | growth inhibition
CC(CO)(CO)CN1CCCCC1 | -1.85%
Nc1cc(C(F)(F)F)ccc1[N+](=O)[O-] | 8%
O=C(O)c1ccc(F)c([N+](=O)[O-])c1 | 17.4%
O=C(NCCCl)NCc1cccc2c1CCCC2 | -3.85%
O=[N+]([O-])[C@@H]1C[C@@H]2C=C[C@H]1CC2 | 2.6%
O=C(Nn1c(-c2ccccc2)nc2ccccc2c1=O)c1cccc([N+](=O)[O-])c1 | -14.2%
CN1C(=O)C(C)(O)Sc2ccccc21 (stereo not given) | -36.2%
COc1ccc2ccccc2c1C1OC(=O)c2ccccc21 (stereo not given) | 51.7%
CCCCCCCCCCCCS(=O)(=O)CCC(=O)c1ccco1 | -6.8%
COc1ccc(C)cc1S(=O)(=O)c1c(Cl)cccc1[N+](=O)[O-] | 2.25%
CSc1ccc(NC(=S)NN(C)C)cc1 | -15.2%
CCCCNc1nc(Cl)nc(C(F)(F)F)c1N | 6.55%
Cc1nc2ccccc2c(=O)n1NC(=S)Nc1cccc(Cl)c1 | 28.1%
CC1=CCC(C(C)(C)NC(=O)c2ccccc2)C/C1=N/O (stereo not given) | -60.3%
CC1(C)C(c2ccccc2)=NN(O)c2ccccc21 | 0.25%
Cc1nccnc1N1CCCCC1 | -5.8%
COc1ccccc1NC(=O)CC(=O)N1N=C(C)C(N=Nc2ccc(S(N)(=O)=O)cc2)C1=O (stereo not given) | -8.2%
NC(=O)SCC(N)C(=O)O (stereo not given) | 1.55%
COC(=O)[C@]1(C)CCC[C@]2(C)c3cc(Br)c(C(C)C)cc3CC[C@H]12 | -6.3%
COc1cc(OC)c2c(=O)cc(-c3ccc(OC)c(OC)c3OC)oc2c1 | -30.1%
